# Data published in PubChem BioAssay (Tox21).
# Records with an inconclusive call do not appear. The source made the active and inactive calls. Calls follow the shape of the dose curve; as a rule, active = well fitted cell-killing curve with a large enough effect in the repeat runs; inconclusive = weak or mixed curves; inactive = flat fitted curve, though single readings scatter.
# Test: qHTS assay to identify small molecule antagonists of the estrogen related receptor (ERR) signaling pathway - cell viability counter screen (AID 1224818)
# Conditions: ERR reporter cell line viability counter screen; series mostly up to 46.1 µM; viability change, negative = cytotoxic: at the top concentration
# From the text: National Center for Advancing Translational Sciences [NCATS]
# NIH Chemical Genomics Center [NCGC]
# U.S. Environmental Protection Agency [EPA]
# National Institutes of Environmental Health Sciences [NIEHS]
# National Toxicology Program [NTP]
# U.S. Food and Drug Administration [FDA]
# Estrogen related receptors (ERRs), the first orphan nuclear receptors discovered, play an important role in the control of cellular energy metabolism. ERRs are required for high-energy production in response to the environmental challenges. ERR-alpha was also identified as an adverse marker for breast cancer progression; ERR-alpha-positive tumors have a poor prognosis. To screen and to identify environmental compounds that perturb the ERR signaling pathways could provide valuable information for potential therapeutic or preventive measures in the treatment of metabolic disease. To differentiate true ERR antagonists or agonist from cytotoxic substances, the assay is multiplexed with cell viability assay.
# Tox21 Assay Protocol Summary:
# The ERR cells were dispensed at 2,000 cells/5 ul/well in 1536-well white plates using a Multidrop dispenser. After the assay plates were incubated at a 37 C/5% CO2 incubator for 6 hours, 23 nL of compounds dissolved in DMSO, positive and negative controls or DMSO only was transferred to the assay plate by a pin tool. The plates were incubated at 37 C for 17.5 hours. 1 ul/well of CellTiter-Fluor reagent was added into the assay plates using a Flying Reagent Dispenser. After 30 min incubation at 37 C/5% CO2, the fluorescence intensity in the plates was measured using a ViewLux plate reader.
# % is scaled to controls: 0 for no effect and ±100 for the full control effect.
SMILES,"viability change, negative = cytotoxic",outcome
O=S(=O)(O)C(F)(F)C(F)(F)C(F)(F)C(F)(F)C(F)(F)C(F)(F)C(F)(F)C(F)(F)F,-2.22% [at 92.2 µM] (inactive),–
C[C@]12CCC(=O)C=C1CC[C@@H]1[C@@H]2CC[C@@]2(C)[C@H]1CC[C@]2(C)O,-13.9% [at 92.2 µM] (inactive),–
Oc1ccc(Cl)cc1Cc1ccccc1,-26.2% [at 92.2 µM] (inactive),–
O=C(O)c1nn(Cc2ccc(Cl)cc2Cl)c2ccccc12,7.39% (inactive),–
CCCCCCCCCC(CC)c1ccc(S(=O)(=O)O)cc1 (stereo not given),-25.5% [at 92.2 µM] (inactive),–
C[N+](C)(C)CC(=O)O,-2.66% (inactive),–
c1ccc2c(c1)Nc1ccccc1S2,-3.61% [at 92.2 µM] (inactive),–
NC(=O)CN1CCCC1=O,2.07% (inactive),–
CCC1(c2ccc(N)cc2)CCC(=O)NC1=O (stereo not given),5.24% (inactive),–
NN=C(N)N,–,inactive
